High-throughput results as filed in PubChem BioAssay.
In the library only some 1.2% were active in any assay of this set; here they are far more common.
HUVEC tox TNFa: toxic to HUVEC cells under TNF alpha stimulation; HUVEC TNFalpha-stimulated, Hoechst cell count, imaging; cell count reduction, % at 2 µM; 93,000 tested, 0.17% active; AID 848;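 active = cell count reduction exceeding the screen mean by over 5 SD, scaled to untreated wells per plate, cut at about 78% in these data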;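 note: cells counted after 24 h of TNF alpha exposure following the 1 h pretreatment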
VCAM1 TNFa inh: reduces TNF alpha induced VCAM1 expression in HUVEC. 95,000 tested, 0.48% active. inhibition, % at 2 µM. HUVEC TNFa-induced VCAM-1 immunofluorescence, high-content imaging;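 active = inhibition above the batch mean plus 3 SD, with images confirmed as a hit by eye, cut at about 37% in these data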;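 note: 0% = TNF-stimulated DMSO wells and 100% = unstimulated control wells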
F-actin modifier: cytoskeleton assembly modification; HUVEC TNFa F-actin phalloidin imaging, high content; inhibition, % at 2 µM; 91,000 tested, 0.18% active;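 active = inhibition above the batch mean plus 3 SD and confirmed as a hit by visual image inspection, cut at about 30% in these data, passing the limit was not always enough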
E-sel TNF inh: TNF alpha driven E-selectin expression inhibition; AID 1246; HUVEC TNFa-induced E-selectin immunofluorescence, high content; 120,000 tested, 0.71% active; inhibition, % at 2 µM;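 active = inhibition above the batch mean plus 3 SD, and confirmed as a hit on visual image review, cut at about 43% in these data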;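 note: 0% = TNF-stimulated DMSO wells and 100% = unstimulated control wells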
Starred values were filed as active, the others as inactive; ? = inconclusive; · = no result given.

SMILES	HUVEC tox TNFa	VCAM1 TNFa inh	F-actin modifier	E-sel TNF inh
Fc1ccccc1SCc1nnc(-c2ccccc2Br)o1	·	·	·	68*
Cc1ccc(S(=O)(=O)NCc2ccc(C(=O)NC3CC3)cc2)cc1	·	·	·	-20
CCNC(=S)SCCOc1ccccc1C	·	·	·	9
O=C(CSc1ncccn1)NCc1ccccc1Cl	-31	13	13	60*
CC(C)(C)OC(=O)NCC(=O)N1CCC(C(=O)O)CC1	-21	11	18	69*
CCN1CCN(C(=O)Cn2cnc3sc(C)c(S(=O)(=O)N4CCN(c5ncccn5)CC4)c3c2=O)CC1	·	·	·	-20
O=C(COc1ccc(-c2nnco2)cc1)NCc1ccccc1Cl	·	·	·	77*
Cn1nc(C(F)(F)F)c2cc(C(=O)Nc3ccc(F)cc3F)sc21	-9	-7	-12	·
O=c1c2c(-c3cccs3)csc2ncn1/N=C/c1ccc(OC(F)F)cc1	-29	9	2	18
COc1ccc(N2CCN(S(=O)(=O)c3ccc4c(c3)OCCO4)CC2)cc1	·	·	·	-9
O=C(O)c1cccc(NCc2ccncc2)c1	-4	3	6	-8
CCN(CC)S(=O)(=O)c1ccc(NC(=O)C(C)N(c2ccc(OC)cc2)S(C)(=O)=O)cc1 (stereo unspecified)	100*	?	?	7
Cc1ccc(OCCCC(=O)Nc2ccc(N3CCOCC3)cc2)c(C)c1	6	-4	3	-16
CCN(CC)CCCC(C)NC(=O)c1ccc(C(F)(F)F)cc1 (stereo unspecified)	·	·	·	5
O=C(Nc1nc2c(s1)COc1ccccc1-2)c1cccs1	-27	12	-2	9
CC1CC(=O)NN=C1c1ccc(NCCO)c([N+](=O)[O-])c1 (stereo unspecified)	25	40*	-41	-21
CCS(=O)(=O)N1CCN(c2ccc([N+](=O)[O-])c(N3CCOCC3)c2)CC1	·	·	·	97*
O=C(Nc1ccncc1)c1cc(F)cc(F)c1	10	11	26	-2
Cc1cc(C)n(Cc2ccc(NC(=O)c3nn(C)cc3[N+](=O)[O-])cc2)n1	-16	-7	8	-13
COc1ccc(C(=O)C(CN2CCOCC2)c2ccccc2)cc1F (stereo unspecified)	·	·	16	62*
COc1ccc(Br)cc1CN(C)CC(=O)Nc1cc(Cl)ccc1Cl	·	·	·	89*
Cc1nc(S(=O)(=O)NC2CCCCC2)c(C#N)c(C)c1Cl	-22	10	6	-2
COc1cc(/C=N/Nc2snc(SC)c2C#N)ccc1O	-14	43*	5	·
O=C(NN=C1CCCC1)c1ccccc1OCc1ccc(Cl)cc1	·	·	·	1
C=CCNC(=S)/C(=C(/[O-])c1ccccc1Br)[n+]1ccccc1	·	·	·	-1
SMILES	HUVEC tox TNFa	VCAM1 TNFa inh	F-actin modifier	E-sel TNF inh
Cc1ccccc1Cn1ccc(NC(=O)c2cnn3c2NC(c2ccccc2)CC3C(F)(F)F)n1 (stereo unspecified)	-34	4	16	75*
COc1ccc(C2C3=C(CC(C)(C)CC3=O)Nc3cc4c(cc32)OCO4)cc1 (stereo unspecified)	5	16	-25	6
O=S(=O)(C/C(=C/CO)S(=O)(=O)c1ccccc1)c1ccccc1	30	86*	-2	100*
C=CCn1c(N2CCCC2)nc2c1c(=O)[nH]c(=O)n2C	22	41*	7	22
COc1ccc(/C=N/n2cc(-c3ccccc3)nc2N)cc1	·	·	·	65*
COc1ccc2c(=O)c(-c3cnn(-c4ccccc4)c3)c(C)oc2c1	-6	3	-16	-40
CC(=O)c1cccc(NS(=O)(=O)c2c(C)noc2C)c1	-45	15	60*	·
CCOC(=O)c1cnc(-n2nc(C)cc2C)nc1N1CCOCC1	74	92*	-27	·
CCOC(=O)c1nn(-c2ccc(OCC)cc2)c2nc(-c3ccco3)c(C#N)c(=O)n12	·	·	·	3
CCc1ccc2oc(-c3cc(N)ccc3O)nc2c1	0	39*	-6	36
Cc1ccc(SCCNC(=O)c2cccc([N+](=O)[O-])c2C)cc1	-3	-14	3	-18
O=C(Oc1csc(=S)n1C(=O)c1ccccc1)c1ccccc1	86*	98*	-71	-2
O=C(Nc1nnc(-c2ccco2)s1)C1CC1	-7	3	12	95*
Cc1c(Nc2cc(Cl)c3nonc3c2[N+](=O)[O-])c(=O)n(-c2ccccc2)n1C	·	·	·	100*
CC(C)c1ccc(-n2ccnc2SCC(=O)O)cc1	·	·	·	-6
CCn1cc(S(=O)(=O)CC(=O)Nc2cc(C)ccc2C)c2ccccc21	-3	26	8	62*
COc1ccc(CNC(=O)CSc2ccc(Br)cc2)cc1OC	·	·	·	-1
Cc1ccc(C(=O)NCC(=O)OCC(=O)Nc2ccccc2[N+](=O)[O-])cc1	·	·	·	2
COc1ccccc1NS(=O)(=O)c1ccc(NC(C)=O)cc1	3	-7	-12	17
Cc1nc(S(=O)(=O)N(C)Cc2ccccc2)c(C#N)c(C)c1Cl	92*	78*	-48	-7
Oc1ccccc1/C=N/Nc1cc(N2CCCC2)nc(N2CCCC2)n1	·	·	·	-6
CCOc1ccc(C(=O)C(c2ccccc2)N2CCOCC2)cc1 (stereo unspecified)	66	76*	-19	·
CCOC(=O)c1c(C2CC2)csc1NC(=O)COC(=O)CCS(=O)(=O)c1ccc(C)cc1	·	·	·	-3
Cc1ccc(NC(=O)C2CCCN(S(=O)(=O)c3c(C)noc3C)C2)nc1 (stereo unspecified)	-3	-16	33	65*
Cc1ccc(NC(=O)CN(C)C(=O)/C=C/c2cccc(F)c2)cc1	·	·	·	-17
SMILES	HUVEC tox TNFa	VCAM1 TNFa inh	F-actin modifier	E-sel TNF inh
COC(=O)[C@@]1(Cc2ccc(F)cc2)[C@H]2c3cc(C(=O)N(C)C)n(Cc4ccc(OC(F)(F)F)cc4)c3C[C@H]2CN1C(=O)c1ccccc1	·	·	·	-19
O=C(Nc1ccc2nc(SCc3ccc(Cl)cc3)sc2c1)c1ccccc1C(=O)N1CCOCC1	18	26	-19	53*
O=S(=O)(c1ccc2c(c1)OCCCO2)N1CCNCC1	84*	84*	-40	·
O=S1(=O)C=C(Sc2nnc(-c3ccccc3)o2)c2ccccc21	·	·	·	100*
CCOc1ccc2[nH]c(C)c(CN3CCCCC3)c(=O)c2c1	9	11	-2	·
O=C(NCCC1=CCCCC1)c1ccc(=O)oc1	-11	15	-10	-8
O=C(c1cnccn1)N1CCN(c2ccccc2)CC1	4	-2	-14	59*
COc1ccc(C(O)C(CN2CCOCC2)c2ccccc2)cc1F (stereo unspecified)	-17	13	-3	18
Cc1c(Cl)cccc1-n1ccnc1SCC(=O)O	78*	94*	-31	·
COc1cc2[nH]c(=O)n(CCCCCC(=O)NCCCN3CCCC3=O)c(=O)c2cc1OC	4	4	3	-15
O=C(O)c1ccc(NCc2ccncc2)cc1	84*	-16	-1	·
CCn1nnnc1-c1ccc(OC)c(S(=O)(=O)NCc2ccccc2)c1	0	4	26	88*
O=C(NNC(=O)[C@H]1CC=CC[C@H]1C(=O)O)c1ccc(Cl)cc1Cl	·	·	·	46
